Reference: PubChem BioAssay (NCI)
The panel holds about 79,000 compounds, 15% with a hit somewhere; the sample as a whole holds those more often. Activity calls are given as the source filed them. Cut-off read from the data, not from the text of the source: active = growth inhibition above about 70%; inactive = the rest.

What was measured:
[1] = NCI Yeast Anticancer Drug Screen. Data for the mlh1 strain (AID 171);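 note: 0% = growth of vehicle-treated control cultures of the same strain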; details: S. cerevisiae mlh1 strain growth inhibition, hits give high values
How it was run: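 Yeast screen: mutant strain plus compound, growth scored against vehicle control wells.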

[2] = NCI Yeast Anticancer Drug Screen. Data for the sgs1 strain (AID 173);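 note: 0% = growth of vehicle-only control cultures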; details: S. cerevisiae sgs1 mutant, hits give high values
How it was run: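 Inhibition of yeast growth served as the measure. The mutant strain was treated with each compound, and growth was normalised to cultures receiving vehicle alone.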

[3] = NCI Yeast Anticancer Drug Screen. Data for the mlh1 rad18 strain (AID 175); details: S. cerevisiae mlh1 rad18 strain growth inhibition, hits give high values
How it was run: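 Compound-treated yeast growth, normalised to vehicle controls. Strain bears defined DNA repair mutations.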

[4] = NCI Yeast Anticancer Drug Screen. Data for the rad18 strain (AID 177); details: S. cerevisiae rad18 mutant growth inhibition, hits give high values
How it was run: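 Inhibition values reflect reduced yeast growth compared with vehicle-treated controls, using a strain engineered with a DNA damage repair defect.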

[5] = NCI Yeast Anticancer Drug Screen. Data for the rad52 strain (AID 147);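 note: 0% = growth of vehicle-treated control cultures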; details: S. cerevisiae rad52 mutant growth inhibition, hits give high values
How it was run: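 Genetically altered yeast (DNA damage repair defect) treated with compound; inhibition calculated relative to vehicle.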

[6] = NCI Yeast Anticancer Drug Screen. Data for the wt1 strain (AID 149);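 note: 0% = growth of vehicle-treated wt1 cultures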; details: S. cerevisiae wt1 strain (SPY 50644) growth inhibition, hits give high values
How it was run: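 Vehicle-normalised growth inhibition; strain wt1; compound exposure.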

[7] = NCI Yeast Anticancer Drug Screen. Data for the rad50EPP+ strain (AID 151);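 note: 0% = growth of vehicle-treated control cultures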; details: S. cerevisiae rad50 mutant strain, hits give high values
How it was run: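 Strain rad50EPP+; compound exposure; % growth inhibition vs vehicle.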

[8] = NCI Yeast Anticancer Drug Screen. Data for the rad50 strain (AID 155);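 note: 0% = growth of vehicle-only cultures of the same strain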; details: S. cerevisiae rad50 strain growth inhibition, hits give high values
How it was run: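 A DNA repair-deficient yeast mutant serves as the test organism; compound-induced growth inhibition is calculated against vehicle-treated cells.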

[9] = NCI Yeast Anticancer Drug Screen. Data for the mec2-1 strain (AID 157); details: S. cerevisiae mec2-1 strain, hits give high values
How it was run: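 Cells of the genetically defined mec2-1 yeast strain are incubated with test compound. Inhibition of growth is calculated against vehicle-treated controls.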

[10] = NCI Yeast Anticancer Drug Screen. Data for the rad14 strain (AID 159);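 note: 0% = growth of vehicle-treated control cultures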; details: S. cerevisiae rad14 strain growth inhibition, hits give high values
How it was run: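 Vehicle-treated cultures served as the baseline for growth inhibition of a DNA repair-mutant yeast strain exposed to each compound.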

[11] = NCI Yeast Anticancer Drug Screen. Data for the sgs1 mgt1 strain (AID 161);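 note: 0% = growth of cultures given vehicle only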; details: S. cerevisiae sgs1 mgt1 strain, hits give high values
How it was run: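 Read-out: growth inhibition vs vehicle controls. Cells: mutant yeast strain deficient in DNA damage repair.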

[12] = NCI Yeast Anticancer Drug Screen. Data for the CLN2oe strain (AID 163);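 note: 0% = growth of vehicle-only control cultures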; details: S. cerevisiae CLN2oe strain, hits give high values
How it was run: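 Strain altered in cell-cycle control, incubated with compound; growth compared to solvent-treated controls.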

[13] = NCI Yeast Anticancer Drug Screen. Data for the cln2 rad14 strain (AID 165);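 note: 0% = growth equal to vehicle treated cultures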; details: S. cerevisiae cln2 rad14 strain, hits give high values
How it was run: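 The screen exposed genetically defined yeast (cln2 rad14) to test compounds and scored growth inhibition relative to vehicle-treated controls.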

[14] = NCI Yeast Anticancer Drug Screen. Data for the bub3 strain (AID 167); details: S. cerevisiae bub3 mutant strain, hits give high values
How it was run: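 Inhibition values come from growth of compound-treated mutant yeast normalised to vehicle-treated controls.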

[15] = NCI Yeast Anticancer Drug Screen. Data for the wt2 strain (AID 169);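 note: 0% = growth of vehicle-treated yeast cultures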; details: S. cerevisiae wt2 strain growth inhibition, hits give high values
How it was run: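 Steps: yeast strain treated with compound; growth recorded; inhibition calculated relative to cultures given vehicle alone.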

[16] = at 5.0 µM (retest, dose inferred, filed as 0.5)
[17] = at 50.0 µM (retest, dose inferred, filed as 5.0)

Measured: growth inhibition

OCCN(CCO)c1ccc2c(c1)Cc1ccccc1-2
active: [2]; at 100.0 µM 76% | [3]; [17] 84% | [3]; at 50.0 µM 77.4% | [4]; at 33.0 µM 82% | [4]; at 100.0 µM 90%
inactive: [1]; at 1.2 µM -13% | [1]; at 3.7 µM -7% | [1]; at 11.0 µM -6% | [1]; at 33.0 µM -6% | [1]; at 100.0 µM 26% | [2]; at 1.2 µM -14% | [2]; at 3.7 µM -10% | [2]; at 11.0 µM 13% | [2]; at 33.0 µM 44% | [3]; [16] 23% | [4]; at 1.2 µM -8% | [4]; at 3.7 µM 4% | [4]; at 11.0 µM 18%

COC(=O)c1n[nH]c(C)c1N=NN(C)CCC#N
inactive: [5]; at 1.2 µM 46% | [6]; at 1.2 µM -6% | [6]; at 3.7 µM -5% | [7]; at 1.2 µM 26% | [8]; at 1.2 µM 18% | [8]; [16] 69% | [9]; at 1.2 µM 2% | [9]; at 3.7 µM 3% | [9]; [16] -31% | [10]; at 1.2 µM 1% | [10]; at 3.7 µM 11% | [11]; [16] -11% | [12]; at 1.2 µM -2% | [12]; at 3.7 µM -3% | [13]; [16] -41% | [14]; at 1.2 µM -21% | [14]; at 3.7 µM -16% | [14]; [16] -71% | [15]; at 1.2 µM 0% | [15]; at 3.7 µM 11% | [1]; at 1.2 µM 7% | [1]; at 3.7 µM 0% | [2]; at 1.2 µM 15% | [3]; [16] -49%
active: [5]; at 3.7 µM 91% | [5]; at 11.0 µM 97% | [5]; at 33.0 µM 98% | [5]; at 100.0 µM 99% | [6]; at 11.0 µM 97% | [6]; at 33.0 µM 99% | [6]; at 100.0 µM 99% | [7]; at 3.7 µM 77% | [7]; at 11.0 µM 95% | [7]; at 33.0 µM 97% | [7]; at 100.0 µM 99% | [8]; at 3.7 µM 81% | [8]; at 11.0 µM 96% | [8]; at 33.0 µM 98% | [8]; [17] 96% | [8]; at 50.0 µM 98.5% | [8]; at 100.0 µM 99% | [9]; at 11.0 µM 99% | [9]; at 33.0 µM 99% | [9]; [17] 98% | [9]; at 50.0 µM 99.2% | [9]; at 100.0 µM 99% | [10]; at 11.0 µM 72% | [10]; at 33.0 µM 99% | [10]; at 100.0 µM 99% | [11]; [17] 96% | [11]; at 50.0 µM 98.8% | [12]; at 11.0 µM 95% | [12]; at 33.0 µM 99% | [12]; at 100.0 µM 99% | [13]; [17] 98% | [13]; at 50.0 µM 97.8% | [14]; at 11.0 µM 80% | [14]; at 33.0 µM 99% | [14]; [17] 97% | [14]; at 50.0 µM 99% | [14]; at 100.0 µM 98% | [15]; at 11.0 µM 99% | [15]; at 33.0 µM 99% | [15]; at 100.0 µM 99% | [1]; at 11.0 µM 98% | [1]; at 33.0 µM 99% | [1]; at 100.0 µM 99% | [2]; at 3.7 µM 70% | [2]; at 11.0 µM 99% | [2]; at 33.0 µM 99% | [2]; at 100.0 µM 99% | [3]; [17] 97% | [3]; at 50.0 µM 98.8%

Nc1cc(F)cc2c1-c1ccc(F)cc1C2
active: [5]; at 100.0 µM 92% | [6]; at 100.0 µM 90% | [7]; at 33.0 µM 90% | [7]; at 100.0 µM 95% | [8]; at 50.0 µM 87% | [8]; at 100.0 µM 92% | [9]; at 50.0 µM 74.6% | [9]; at 100.0 µM 91% | [10]; at 100.0 µM 94% | [11]; at 50.0 µM 77% | [12]; at 100.0 µM 72% | [13]; at 50.0 µM 78.5% | [14]; at 50.0 µM 78.5% | [14]; at 100.0 µM 91% | [15]; at 100.0 µM 89% | [1]; at 100.0 µM 92% | [2]; at 100.0 µM 93% | [3]; at 50.0 µM 87.7%
inactive: [5]; at 1.2 µM -1% | [5]; at 3.7 µM -1% | [5]; at 11.0 µM 3% | [5]; at 33.0 µM 30% | [6]; at 1.2 µM -3% | [6]; at 3.7 µM -4% | [6]; at 11.0 µM -4% | [6]; at 33.0 µM 10% | [7]; at 1.2 µM 3% | [7]; at 3.7 µM 10% | [7]; at 11.0 µM 25% | [8]; at 1.2 µM 6% | [8]; at 3.7 µM -41% | [8]; [16] 1% | [8]; at 11.0 µM 33% | [8]; at 33.0 µM 47% | [8]; [17] 60% | [9]; at 1.2 µM -1% | [9]; at 3.7 µM 1% | [9]; [16] 2% | [9]; at 11.0 µM 2% | [9]; at 33.0 µM 23% | [9]; [17] 18% | [10]; at 1.2 µM 4% | [10]; at 3.7 µM 5% | [10]; at 11.0 µM 9% | [10]; at 33.0 µM 27% | [11]; [16] -5% | [11]; [17] 7% | [12]; at 1.2 µM -10% | [12]; at 3.7 µM -9% | [12]; at 11.0 µM -1% | [12]; at 33.0 µM 7% | [13]; [16] 0% | [13]; [17] 40% | [14]; at 1.2 µM -1% | [14]; at 3.7 µM -2% | [14]; [16] 3% | [14]; at 11.0 µM -2% | [14]; at 33.0 µM 16% | [14]; [17] 27% | [15]; at 1.2 µM -3% | [15]; at 3.7 µM 5% | [15]; at 11.0 µM -3% | [15]; at 33.0 µM 15% | [1]; at 1.2 µM -4% | [1]; at 3.7 µM -3% | [1]; at 11.0 µM -3% | [1]; at 33.0 µM 14% | [2]; at 1.2 µM -3% | [2]; at 3.7 µM 0% | [2]; at 11.0 µM 6% | [2]; at 33.0 µM 46% | [3]; [16] -1% | [3]; [17] 61%
